Drawing on PubChem BioAssay, this text covers composite z-score and z-score for 16 compounds.

A short description of test [1]: binders of probe aFSTL3 on microarray, primary screen, stem cell growth factor project, biochemical, small-molecule microarray, fluorescence 635/667 (AID 1064).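 Further: measures binding of the biotinylated anti-FSTL3 antibody to printed compounds.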 As to conditions: higher = more signal.
Test [2] can be described thus: binders from COS7 lysate, DM2A8 probe, primary screen, torsin A project, cell lysate, small-molecule microarray, fluorescence 635/667 (AID 1065). The note with it: higher = more signal, COS7 lysate expressing mutant human TOR1A.
Test [3] can be described thus: binders of probe aFGF2 on microarray, primary screen, stem cell growth factor project, biochemical, small-molecule microarray, fluorescence 635/667 (AID 1067).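 Further: measures binding of biotinylated aFGF2 protein to printed compounds on slides; z-score merges feature fluorescence and signal-to-noise across triplicate slides.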 The note with it: higher = more signal.
A short description of test [4]: binders of probe aFGF10 on microarray, primary screen, stem cell growth factor project, biochemical, small-molecule microarray, fluorescence 635/667 (AID 1071).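 Further: score merges 667 nm spot intensity and signal to noise from triplicate slides.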 As to conditions: higher = more signal.
In test [5] the target is Neurogenic locus notch homolog protein 2 (Homo sapiens) (UniProt Q04721). Nature of the test: Notch2 binders on small-molecule microarrays, primary screen, biochemical, small-molecule microarray, 635 nm fluorescence, stem cell growth factors (AID 1073). As to conditions: Notch2 binding, higher = more signal.
Chain of Neurogenic locus notch homolog protein 2 (Homo sapiens) (Q04721 whole entry, looked up, canonical isoform): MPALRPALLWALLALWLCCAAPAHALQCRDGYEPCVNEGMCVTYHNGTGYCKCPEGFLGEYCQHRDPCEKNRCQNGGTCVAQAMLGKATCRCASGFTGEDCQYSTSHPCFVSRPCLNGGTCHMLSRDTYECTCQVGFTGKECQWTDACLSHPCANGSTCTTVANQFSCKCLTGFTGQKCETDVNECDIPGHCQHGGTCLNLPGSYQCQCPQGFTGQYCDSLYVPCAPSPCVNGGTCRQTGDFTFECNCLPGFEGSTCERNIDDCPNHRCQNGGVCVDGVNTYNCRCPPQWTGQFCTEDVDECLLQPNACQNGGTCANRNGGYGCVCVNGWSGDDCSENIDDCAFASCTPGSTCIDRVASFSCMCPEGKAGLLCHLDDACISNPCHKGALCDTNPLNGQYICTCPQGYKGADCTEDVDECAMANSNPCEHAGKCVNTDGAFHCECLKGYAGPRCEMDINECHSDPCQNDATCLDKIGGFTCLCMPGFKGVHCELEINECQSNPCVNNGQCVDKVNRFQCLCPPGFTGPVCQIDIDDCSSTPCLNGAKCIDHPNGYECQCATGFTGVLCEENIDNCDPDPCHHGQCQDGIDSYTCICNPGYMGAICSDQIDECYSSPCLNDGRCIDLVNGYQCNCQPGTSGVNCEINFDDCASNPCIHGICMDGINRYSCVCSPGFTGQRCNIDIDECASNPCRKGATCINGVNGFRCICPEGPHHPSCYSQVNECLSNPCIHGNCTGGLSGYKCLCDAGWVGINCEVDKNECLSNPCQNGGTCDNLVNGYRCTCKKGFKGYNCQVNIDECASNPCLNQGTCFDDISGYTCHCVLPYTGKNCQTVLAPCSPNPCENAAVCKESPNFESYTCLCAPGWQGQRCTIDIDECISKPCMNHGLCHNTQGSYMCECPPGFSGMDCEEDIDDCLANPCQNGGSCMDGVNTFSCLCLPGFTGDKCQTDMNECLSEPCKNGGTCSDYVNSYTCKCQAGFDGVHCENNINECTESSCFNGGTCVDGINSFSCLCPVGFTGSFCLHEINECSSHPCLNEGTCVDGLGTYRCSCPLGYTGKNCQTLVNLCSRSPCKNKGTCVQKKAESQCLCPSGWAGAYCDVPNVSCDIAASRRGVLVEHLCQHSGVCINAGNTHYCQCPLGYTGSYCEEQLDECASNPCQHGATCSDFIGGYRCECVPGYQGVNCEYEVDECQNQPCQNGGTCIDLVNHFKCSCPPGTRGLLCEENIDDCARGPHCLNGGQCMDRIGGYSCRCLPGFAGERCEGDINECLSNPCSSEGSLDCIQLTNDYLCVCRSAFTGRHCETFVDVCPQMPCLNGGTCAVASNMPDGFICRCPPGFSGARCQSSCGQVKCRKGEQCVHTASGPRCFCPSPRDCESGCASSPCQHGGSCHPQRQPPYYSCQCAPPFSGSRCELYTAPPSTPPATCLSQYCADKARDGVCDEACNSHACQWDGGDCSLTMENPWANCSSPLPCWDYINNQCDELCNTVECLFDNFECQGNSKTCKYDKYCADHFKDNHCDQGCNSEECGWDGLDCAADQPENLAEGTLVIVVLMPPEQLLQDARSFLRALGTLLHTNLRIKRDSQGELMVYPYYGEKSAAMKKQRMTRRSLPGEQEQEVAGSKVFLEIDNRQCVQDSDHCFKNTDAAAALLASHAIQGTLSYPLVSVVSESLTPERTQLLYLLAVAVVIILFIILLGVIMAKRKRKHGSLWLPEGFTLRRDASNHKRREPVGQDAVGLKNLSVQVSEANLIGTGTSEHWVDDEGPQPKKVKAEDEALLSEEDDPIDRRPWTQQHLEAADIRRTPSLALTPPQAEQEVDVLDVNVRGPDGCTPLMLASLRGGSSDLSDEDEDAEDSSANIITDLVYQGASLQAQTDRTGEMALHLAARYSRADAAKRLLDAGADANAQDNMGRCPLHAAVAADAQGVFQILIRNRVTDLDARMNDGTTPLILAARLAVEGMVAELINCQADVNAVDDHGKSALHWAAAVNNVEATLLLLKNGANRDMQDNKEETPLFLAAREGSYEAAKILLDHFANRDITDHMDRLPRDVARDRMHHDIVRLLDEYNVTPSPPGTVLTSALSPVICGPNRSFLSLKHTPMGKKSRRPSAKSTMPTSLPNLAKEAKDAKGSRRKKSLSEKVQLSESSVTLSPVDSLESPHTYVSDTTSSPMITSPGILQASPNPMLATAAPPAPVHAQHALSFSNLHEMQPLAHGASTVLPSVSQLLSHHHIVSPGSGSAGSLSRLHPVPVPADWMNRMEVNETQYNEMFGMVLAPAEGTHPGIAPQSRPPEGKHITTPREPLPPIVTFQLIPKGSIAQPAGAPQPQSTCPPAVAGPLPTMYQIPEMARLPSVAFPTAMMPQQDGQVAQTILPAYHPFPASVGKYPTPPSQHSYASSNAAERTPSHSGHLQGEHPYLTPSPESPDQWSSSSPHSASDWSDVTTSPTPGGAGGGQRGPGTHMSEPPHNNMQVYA
Test [6] addresses Pro-neuregulin-1, membrane-bound isoform (Homo sapiens) (UniProt Q02297). Nature of the test: NRG1 binders on small-molecule microarrays, primary screen, psychiatric disease protein project, biochemical, small-molecule microarray, fluorescence 635/667 (AID 1075).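 Further: score combines 667 nm spot fluorescence with signal to noise.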 The note with it: NRG1 binding, 635 nm fluorescence, higher = more signal.
For test [7], the system named is Neuregulin-1 EGF-like domain. Briefly: binders of neuregulin-1 EGF-like domain, primary screen, biochemical, small-molecule microarray, 635 nm fluorescence (AID 1081).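 Further: binding of the protein to compounds printed on small-molecule microarray slides.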 The note with it: small-molecule microarray binding, higher = more signal.
The nature of test [8]: FRG1 promoter luciferase signal modulators, primary screen, FRG1 inhibition for FSHD, cell-based, C2C12 myotubes, firefly/Renilla luciferase, luminescence (AID 1084). The note with it: higher = more signal, called active from +8 up or from −8 down.
Test [9] can be described thus: binders of probe aFST on microarray, primary screen, stem cell growth factor project, biochemical, small-molecule microarray, fluorescence 635/667 (AID 1086).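 Further: score merges 667 nm fluorescence with signal-to-noise of each printed compound spot.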 The note with it: higher = more signal.
Test [10] is described as follows: binders of probe aHhip on microarray, primary screen, stem cell growth factor project, biochemical, small-molecule microarray, fluorescence 635/667 (AID 1087).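 Further: score merges spot fluorescence at 667nm with spot signal to noise ratio.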 The note with it: higher = more signal.

The source made the active and inactive calls.

Chain of Pro-neuregulin-1, membrane-bound isoform (Homo sapiens) (Q02297 whole entry, looked up, the tested form may be a part, canonical isoform): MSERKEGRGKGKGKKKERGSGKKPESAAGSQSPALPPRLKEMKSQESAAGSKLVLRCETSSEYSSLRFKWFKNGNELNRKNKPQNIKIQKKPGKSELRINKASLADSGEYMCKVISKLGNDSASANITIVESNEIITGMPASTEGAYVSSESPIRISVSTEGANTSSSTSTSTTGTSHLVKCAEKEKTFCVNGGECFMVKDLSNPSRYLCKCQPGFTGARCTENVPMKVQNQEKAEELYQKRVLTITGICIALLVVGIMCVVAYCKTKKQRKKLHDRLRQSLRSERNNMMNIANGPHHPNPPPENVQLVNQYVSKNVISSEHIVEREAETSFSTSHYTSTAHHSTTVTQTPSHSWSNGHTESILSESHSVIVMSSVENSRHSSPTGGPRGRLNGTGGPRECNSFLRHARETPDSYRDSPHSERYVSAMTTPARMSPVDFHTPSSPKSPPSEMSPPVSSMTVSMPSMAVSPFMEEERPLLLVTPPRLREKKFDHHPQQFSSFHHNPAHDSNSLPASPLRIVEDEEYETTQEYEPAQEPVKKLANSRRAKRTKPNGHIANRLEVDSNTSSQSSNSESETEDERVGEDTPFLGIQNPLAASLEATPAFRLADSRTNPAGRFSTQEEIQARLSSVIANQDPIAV

Consider `COC(=O)[C@@]1(Cc2ccccc2)N=C(c2ccc(OCCCO)cc2)O[C@H]1c1ccccc1CN=[N+]=[N-]`, for which the composite z-score in test [1] is 0.261; in test [2], 0.0296; in test [3], -0.0529; in test [4] it was 0.0585; in test [5], 0.33; in test [6], 1.02. The results for the composite z-score in test [7], in [9] and in test [10] were 0.666, 0.226 and -0.41, respectively. The z-score in test [8] is -2.6 (inactive).
Take `CC(C)=CCCC(C)=CC(O)C1C=CC2C(=O)NC(=O)C2N1Nc1ccccn1` (stereo not given): the composite z-score was -0.631 in test [1]; 1.6 in [2]; 0.059 in test [3]; 1.16 in test [4]; 1.57 in test [5]; 0.966 in test [6]. In addition, the composite z-score in test [7] is 1.23; in [9], 1.21; in test [10], -0.109. Besides, the z-score in [8] is -0.385 (inactive).
For `COc1ccc([Si](C)(C)[C@@H]2[C@@H](CC(=O)N3Cc4ccccc4C[C@H]3CO)O[C@]3(C(=O)N(Cc4cccc(N5CCOC5=O)c4)c4ccccc43)[C@H]2C)cc1`, the composite z-score in test [1] is -0.38; in test [2], 0.671; in test [3] it was -0.0264; in test [4], 0.147; in [5], 0.331; in [6], 0.309. In addition, the values for the composite z-score in [7], in test [9] and in test [10] were 0.876, 0.0495 and -0.0618, respectively. Besides, the z-score in [8] was -1.64 (inactive).
In the case of `C=CC[C@@]12N=C(c3ccc(OCCCO)cc3)O[C@@H]1c1ccccc1N(CCC)C2=O`, the composite z-score is 0.953 in test [1]; -0.0868 in test [2]; 0.0528 in [3]; 0.288 in test [4]; 0.381 in test [5]; 0.984 in [6]. Further, the composite z-score is 1.21 in [7], 0.298 in test [9] and -0.0645 in [10]. In test [8], the z-score is 2.39 (inactive).
With `COC(=O)[C@@]1(Cc2ccc(OC)cc2)[C@H]2c3cc(C(=O)N(C)C)[nH]c3C[C@H]2CN1C(=O)c1ccccc1`, the composite z-score in test [1] was -0.231; in test [2], -0.884; in test [3] it was 0.0992; in test [4], 0.304; in test [5], 0.793; in [6] it was 0.882. Moreover, the composite z-score in test [7] is 0.977; in test [9], 0.019; in test [10], -0.0905. Besides, the z-score in test [8] is 1.04 (inactive).
As to `COC(=O)[C@@]1(Cc2ccc(OC)cc2)[C@H]2c3cc(C(=O)N4CCCC4)n(CCn4cc([N+](=O)[O-])nc4C)c3C[C@H]2CN1C(=O)c1ccccc1`, the composite z-score came to 2.45 in test [1]; 2 in test [2]; 0.861 in [3]; 1.25 in [4]; 1.5 in [5]; 1.58 in test [6]. Moreover, the figures for the composite z-score in test [7], in [9] and in test [10] were 1.31, 2.71 and 3.56, respectively. In addition, the z-score in [8] is 2.02 (inactive).
Turning to `O=C1O[C@H](Cc2ccccc2)[C@@H]2[C@H]3C=CCCC=C3CN2[C@H]1Cc1ccc(O)cc1`, the composite z-score in [1] was -0.117; in test [2], -0.0933; in test [3], -0.0692; in test [4], -0.026; in test [5] it was -0.562; in [6], -0.465. The composite z-score in test [7] stood at 0.0706; in test [9], 0.142; in test [10], 0.0976. Besides, in test [8], the z-score is 0.0201 (inactive).
Regarding `CC(=O)c1ccc(C(O)C2C=CC3C(=O)N(c4ccccc4)C(=O)C3N2Nc2ccc(C(C)C)cc2)cc1` (stereo not given), the composite z-score in [1] was 0.305; in [2], -0.152; in test [3], -0.0226; in test [4], 0.897; in test [5], 1.37; in [6], 1.55. Moreover, the results for the composite z-score in test [7], in test [9] and in test [10] were 1.09, 1.51 and -0.106, respectively. The z-score in test [8] was 0.59 (inactive).
Take `[N-]=[N+]=Nc1ccccc1C[C@@]1(C(=O)NCc2ccccc2)N=C(c2ccc(OCCCO)cc2)O[C@@H]1c1ccccc1N=[N+]=[N-]`: the composite z-score in test [1] was 0.581; in test [2] it was 0.504; in test [3] it was 0.0678; in test [4], 1.04; in test [5], 1.09; in test [6], 0.966. For the same compound, the composite z-score in test [7] was 1.06; in test [9], 0.602; in test [10], -0.175. In addition, the z-score in test [8] was -1.24 (inactive).
With `CCOC(=O)C1=CC[C@@H](c2ccccc2)N(S(=O)(=O)c2ccc(C)cc2)[C@H]1c1ccccc1I`, the composite z-score in test [1] is -0.312; in [2], 0.215; in test [3], 0.162; in test [4] it was 0.571; in test [5] it was 1.48; in test [6], 1.05. In addition, the composite z-score in [7] was 1.12; in [9], 1.92; in test [10] it was 0.0662. For the same compound, the z-score in test [8] was -2.08 (inactive).
As for `Cc1ccc(S[C@]2(C(=O)NC3CC3)CC(=O)N(C(C)C)[C@@H]2c2ccc(CO)cc2I)cc1`, the composite z-score in test [1] was -0.113; in test [2], 0.38; in [3] it was -0.0234; in test [4] it was 0.0084; in test [5], -0.372; in test [6] it was 1.89. The composite z-score in test [7] was 1.07; in test [9], 0.933; in [10] it was -0.318. In [8], the z-score is -0.0443 (inactive).
For `C=CCC(OC(C)=O)[C@@H]1[C@@H](N(Cc2ccc(-c3cccc(C(F)(F)F)c3)o2)C(=O)c2ccc(-c3ccccc3)cc2)c2cc(OCCCO)ccc2N1C(=O)c1ccc2ccccc2c1` (stereo not given in full), the composite z-score was -0.071 in test [1]; -0.651 in test [2]; -0.105 in [3]; -0.117 in [4]; 0.311 in test [5]; -0.0973 in [6]. Also, the composite z-score in test [7] is -0.373; in test [9], 0.543; in test [10] it was -0.0618. In addition, the z-score in test [8] is -0.274 (inactive).
With `CCCCCCc1nc(Cc2cc(OC)c(OC)c(OC)c2)cc2c1[Si](C(C)C)(C(C)C)O[C@H]2c1ccccc1`, the composite z-score in test [1] was -0.557; in [2] it was 0.251; in test [3] it was -0.0599; in [4], 0.0804; in test [5] it was 0.191; in [6], -0.0387. In addition, the composite z-score was -0.712 in test [7], 0.0506 in test [9] and 0.0677 in test [10]. Besides, the z-score in test [8] was -0.361 (inactive).
Regarding `C=C(COC)/C(=C/C[C@@H](OC(C)=O)c1ccccc1OCCO)c1cnc2ccccc2c1`, the composite z-score in test [1] is -0.0428; in test [2] it was 1.58; in test [3], -0.0695; in test [4], 0.339; in [5], 1.03; in test [6], 1.23. In addition, the composite z-score in test [7] was 1.13; in [9], 0.278; in test [10], -0.169. Further, the z-score in test [8] was -0.305 (inactive).
Consider `CN1C(=O)C2C=CC(C(O)c3ccc(-c4ccccc4)s3)N(NC(=O)OC(C)(C)C)C2C1=O` (stereo not given), for which the composite z-score in [1] was 0.905; in test [2], 0.286; in test [3] it was -0.229; in test [4], 0.419; in test [5] it was 1.58; in test [6], 1.88. For the same compound, the composite z-score in [7] was 1.21; in test [9], 0.913; in test [10], -0.0618. In test [8], the z-score was 0.392 (inactive).
With `CC(C)(C)N1CC=CC23O[C@@H]4C=CCOC(=O)[C@@H]4[C@H]2C(=O)N(CCO)[C@@H]3C1=O` (stereo not given in full), the composite z-score in [1] is 0.56; in test [2], -0.483; in test [3], -0.206; in [4], -0.437; in test [5], -0.638; in test [6] it was 1.87. The composite z-score in [7] was 1.66; in [9], -0.633; in test [10], -0.274. In addition, in test [8], the z-score is 0.639 (inactive).
